FMDV Renilla = antivirals against foot and mouth disease virus replicon | FMDV replicon cells, Renilla luciferase signal | Potency, µM (titrated, usually from 57.5 µM), without a hit: top-dose activity change, negative = inhibition, most hits filed as inhibitors | 0.32% of 120,000 active; also: nearly all actives have a fitted effect of over 55% in size
FMDV FLuc = shows antiviral activity against foot and mouth disease virus; FMDV antiviral cell assay, firefly luciferase signal; Potency, µM (highest dose often 57.5 µM), inactives show top-dose activity change, negative = inhibition, hits mostly inhibitors; 0.23% of 120,000 active; AID 1745856; also: nearly all actives have a fitted effect of over 60% in size
Starred values were filed as active, the others as inactive; u = inconclusive; [ ] = remark or other dose. Only some compounds are listed: those with a hit (about 0.45% of all), similar ones and a draw of the others. Calls follow the shape of the full dose curve. % is scaled to controls: 0 for no effect and ±100 for the full control effect; potency is read from the fitted curve at half-maximal effect.

SMILES	FMDV Renilla	FMDV FLuc
COc1cccc(CNC(=O)c2nc(-c3ccccc3)oc2C)c1	11%	31%
O=C(c1ccc(N2CCCN(Cc3ccccc3)C2=O)cc1)N1CCN(c2ccccc2)CC1	-14%	u
Cc1ccccc1CN1CCC(C(=O)O)CC1	5%	6%
O=C(CN1CCCCC1)Nc1c(-c2ccccc2)c2cc(Br)ccc2[nH]c1=O	10%	31%
CC(C)=CC1C(C(=O)Nc2c(C)cccc2C(C)C)C1(C)C (configuration not stated)	21%	-12%
CC(=O)N1CCCc2ccc(NC(=O)c3ccc(OC(C)C)cc3)cc21	-4%	u
CCNC(=O)NC(=O)CN(Cc1ccccn1)C(C)C	41%	0%
Cn1nc(CC(=O)Nc2cccc(OC(=O)c3ccc(Cl)cc3)c2)c2ccccc2c1=O	-9%	-13%
CCN1/C(=C/C=C/c2sc3ccccc3[n+]2CC)Sc2ccccc21	u	3.2µM*
O=C(NCc1coc(-c2cccs2)n1)c1cccc(Br)c1	35%	6%
CC1=C(C(=O)Nc2cc(C)ccc2C)C(c2cccc3ccccc23)NC(=S)N1 (configuration not stated)	1%	-10%
O=[N+]([O-])c1ccc(C(=C(c2ccccc2)c2ccccc2)c2ccc([N+](=O)[O-])cc2)cc1	3.2µM*	2.5µM*
COc1ccc(C(=O)/C=C/c2ccccc2OCC#N)c2ccccc12	25µM*	u
Cc1cccc(NC(=O)c2oc3ccccc3c2NC(=O)c2nn(-c3ccc(F)cc3)ccc2=O)c1	16%	50%
CC(C)COc1ccccc1C1CC(=O)Nc2cc3c(cc21)OCO3 (configuration not stated)	13µM*	u
Cc1ccc(Nc2nc3nonc3nc2Nc2cccc(C(F)(F)F)c2)cc1Cl	2.2µM*	u
COC(=O)c1ccc(COc2ccc(C(=O)c3ccc(Cl)cc3)cc2)cc1	-13%	0%
CSc1nc(=O)c2c(n1C)NC(=O)CC2c1ccc2c(c1)OCO2 (configuration not stated)	-11%	-9%
O=C(CN1C(=O)c2ccccc2S1(=O)=O)c1ccc(-c2ccc(Br)cc2)cc1	-10%	33%
O=C(Nc1ccc(Br)cc1)c1ccc(F)c(S(=O)(=O)N2CCc3ccccc32)c1	u	11µM*
Cc1cc(C)cc(Nc2cc(C)nc3nncn23)c1	33%	36%
O=C(CSc1nncn1-c1ccccc1)Nc1cccc(S(=O)(=O)N2CCCCC2)c1	18%	15%
O=C(Oc1ccccc1)c1cnc2ccccc2n1	0%	0%
CCOc1cc(Br)c(/C=C2/NC(=O)NC2=O)cc1OC	u	2.8µM*
CC(C)CN1CCC(NC(=S)NCc2ccc(F)cc2)CC1	0%	-3%
SMILES	FMDV Renilla	FMDV FLuc
O=C(Nc1nc(C23CC4CC(CC(C4)C2)C3)cs1)c1ccncc1	8.9µM*	14µM*
COc1ccc(Cc2nc(C)c(-c3ccccc3)s2)cc1OC	10µM*	u
Clc1ccc(Cl)c(-c2ccc(CNCC3CCNCC3)o2)c1	28µM*	32µM*
COc1cc(CNCc2ccco2)ccc1OCc1ccccc1C	2%	0%
Nc1nc(CN2CCN(C(=O)CNC(=O)c3ccc(OC(F)F)cc3)CC2)nc2ccccc12	-12%	-4%
COc1ccc(-c2nnc(SCc3cc(=O)c4cc(C)cc(C)c4[nH]3)n2C)cc1	4µM*	u
CCCCOc1ccc(C(=O)Nc2ccc3c(c2)N(C(C)=O)CCC3)cc1	-12%	1.3µM*
COc1ccc(C(C)=O)cc1COc1ccccc1C#N	34%	21%
CN(Cc1ccsc1)C(=O)CSc1nnc(COc2ccc(Cl)cc2)n1C	9%	7%
O=C(Nc1cccc2cccnc12)c1ccc(F)cc1	-11%	90%
O=C(C1CCC(CNS(=O)(=O)c2cccs2)CC1)N1CCN(c2ccc(Cl)cc2)CC1 (configuration not stated)	4.5µM*	u
CC(C)c1ccc(C(=O)Cn2cnc3c2c(=O)n(C)c(=O)n3C)c(C(C)C)c1	10µM*	10µM*
CC(C)c1ccc(NC(=O)c2ccc(F)c(S(=O)(=O)N3CCc4ccccc43)c2)cc1	-1%	u
COC(=O)C1(NC(=O)COc2cccc(F)c2)CCCCC1	12%	2%
COc1ccc(-c2ocnc2C(=O)Nc2cc(F)ccc2F)cc1OC	11%	-2%
COc1ccccc1C(=O)Nc1nc(-c2ccc(Br)cc2)ns1	-4%	-3%
CCc1c(C)sc(NC(=O)c2cc(-c3ccc(C)cc3C)nc3ccccc23)c1C#N	-2%	5%
Cc1cc(N2CCOCC2)nc(Nc2ccc(NC(=O)c3ccccc3)cc2)n1	-18%	-21%
CCCCCCNc1nc2c(c(=O)n(C)c(=O)n2C)n1CCC	20µM*	u
CCN(CC)c1ccc(C2C(C(=O)Nc3ccc(F)cc3F)=C(C)NC3=C2C(=O)CC(C)(C)C3)cc1 (configuration not stated)	0%	-13%
COc1ccc2cc(COC(=O)C3COc4ccccc4O3)ccc2c1 (configuration not stated)	12%	0%
COc1ccc(F)c(CNCCc2c(C)[nH]c3ccc(OC)cc23)c1	8%	-14%
C=CCNc1nc2c(c(=O)n(C)c(=O)n2C)n1Cc1ccccc1Cl	-19%	-14%

Screening data as filed in PubChem.
